{"source": "PubChem BioAssay AID504725", "about": "(Broad Institute, 2011)", "note": "Potency and affinity values are given separately. The source made the active and inactive calls. Entries that show only a call come without a potency. The rule behind the calls is not given here."}
{"biological_target": "KSHV LANA C-terminal domain (residues 932-1162) binding to LBS DNA (UniProt O40947)", "assay": "inhibitors of C-LANA binding to LBS DNA, dose response, biochemical, fluorescence polarization, cherry-picked samples (AID 504725)", "conditions": "MBP-C-LANA / FAM-LBS DNA fluorescence polarization, percent change from plate compound-well median; series mostly up to 35 µM"}
{"smiles": "Cc1c(N)cc(S(=O)(=O)O)cc1NC(=O)c1cccc([N+](=O)[O-])c1", "outcome": "inactive"}
{"smiles": "O=C(O)/C=C/C(=O)Nc1ccc(Cc2ccc(NC(=O)/C=C/C(=O)O)cc2)cc1", "outcome": "inactive"}
{"smiles": "CCOCCCn1c(SCC(=O)NC(C)(C)C)nc2ccccc2c1=O", "outcome": "inactive"}
{"smiles": "Cc1cc(C(F)(F)F)c2c(N)c(C(=O)Nc3cc(C)on3)sc2n1", "outcome": "inactive"}
{"smiles": "CN1CCN(CCCNC(=O)c2cc3c(-c4ccc(Cl)cc4)nn(C)c3s2)CC1", "outcome": "inactive"}
{"smiles": "COc1ccc2[nH]c3c(C)c4cc[n+](C)cc4c(C)c3c2c1", "outcome": "inactive"}
{"smiles": "CCc1ccc(N2CC(C(=O)OCC(=O)N(CC)c3c(N)n(Cc4ccccc4)c(=O)[nH]c3=O)CC2=O)cc1", "note": "(centres undefined)", "outcome": "inactive"}
{"smiles": "Cc1cc(S(=O)(=O)NC2CCN(Cc3ccccc3)CC2)c(C)cc1Cl", "outcome": "inactive"}
{"smiles": "CCOC(=O)C1=C(O)/C(=C/c2cc(C)n(-c3ccccc3)c2C)N=C1C", "outcome": "inactive"}
{"smiles": "O=c1cc(-c2ccc(O)c(O)c2)oc2cc(O[C@@H]3O[C@H](CO)[C@@H](O)[C@H](O)[C@H]3O)cc(O)c12", "outcome": "inactive"}
{"smiles": "O=C(/C=C\\c1ccccc1)Oc1cccc2cccnc12", "outcome": "inactive"}
{"smiles": "NC(=O)c1ccc(NC(=O)C2COc3ccccc3O2)cc1", "note": "(centres undefined)", "outcome": "inactive"}
{"smiles": "O=C(Nc1ccc2c(c1)OCO2)N1CCCc2ccccc21", "outcome": "inactive"}
{"smiles": "COc1ccc(N=Nc2nc3ccc(Br)cc3n2C)cc1", "outcome": "inactive"}
{"smiles": "COC(=O)c1c(C)oc2ccc(N(C(C)=O)S(=O)(=O)c3ccccc3)cc12", "outcome": "inactive"}
{"smiles": "O=C(CC1CCCC1)N1CCN(S(=O)(=O)c2ccccc2)CC1", "outcome": "inactive"}
{"smiles": "C/C(=N/NC(=O)c1cc(O)c(O)c(O)c1)c1ccc([N+](=O)[O-])cc1", "outcome": "inactive"}
{"smiles": "O=c1oc2ccccc2nc1/C=C(\\O)c1ccc(Br)cc1", "outcome": "inactive"}
{"smiles": "Oc1ccccc1C=Nc1ccccc1-c1nc2ccccc2[nH]1", "outcome": "inactive"}
